# The campaign covered roughly 300,000 compounds. About 22,000 (7.3%) were called active. Roughly 2% stayed inconclusive and do not appear here. The entries come from a sample that favours actives as a whole. A number with no mark means an inactive call. No stated cut-off is given here; in the data, active means activity score below about -60%; inconclusive means mostly about -28% to -61%; inactive means positive scores.
# Test: Activators via SNCA 5'UTR binding, MLPCN (AID 1814)
# Details: alpha-synuclein 5'UTR reporter, activators screen; active compounds read low; tested at 7.5 µM
row,Compound,activity score
1,NS(=O)(=O)c1ccc(N=Nc2c(O)[nH]c3ccc(Br)cc23)cc1,-119% (active)
2,COc1ccc(C(=O)CC(=O)c2ccc(C)cc2)c(O)c1,-96.9% (active)
3,O=c1oc2cc(O)ccc2cc1-c1ccc(F)cc1,-115% (active)
4,Cc1cc(C(=O)NNC(=S)Nc2ccccc2C)cs1,-135% (active)
5,Cc1cccc(Nc2nc(-c3ccccc3)cs2)n1,-106% (active)
6,Cc1[nH]n(C(N)=S)c(=O)c1N=Nc1ccc(Cl)cc1Cl,-112% (active)
7,CC(c1ccccn1)N(C)C(=O)c1ccc2nc(Cc3cccc(Cl)c3)oc2c1 (centres undefined),-80.8% (active)
8,Cc1nn(C)c(Oc2ccccc2)c1[N+](=O)[O-],-79.9% (active)
9,Cc1ccc(-c2nc(-c3ccncc3)no2)c(C)c1,-108% (active)
10,O=C1/C(=C\Nc2ccccc2)CCN1c1ncccn1,-99.5% (active)
11,CCCn1c(C)cc(/C=C(\C#N)C(=O)OCC(=O)Nc2cc(OC)c(OC)c(OC)c2)c1C,-103% (active)
12,CCC(C)Cn1c(O)cc2nn(-c3nc4ccccc4s3)c(=O)c-2c1C (centres undefined),97.8%
13,COc1ccc(-c2cn3ccc(C)cc3n2)cc1,92.2%
14,CNc1nc2c(C)cccn2c(=O)c1C=Nc1ccc(OC)cc1,-108% (active)
15,Cc1cc(Cl)ccc1OCc1nc(-c2ccncc2)no1,-162% (active)
16,Brc1ccc2nc(N3CCCC3)sc2c1,-105% (active)
17,O=C(COc1ccccc1)Nc1nonc1NC(=O)COc1ccccc1,-62.2% (active)
18,O=C(Cc1c(F)cccc1Cl)Nc1ncc([N+](=O)[O-])s1,-133% (active)
19,COc1ccc(-c2cn(-c3ccc(OC)cc3)c(=S)[nH]2)cc1,-129% (active)
20,Cc1nc2cc(NCc3cccs3)ccc2n1C,-107% (active)
21,COc1ccc2occ(C(=O)c3ccc(N=C(C)N(C)C)cc3)c2c1,-75.8% (active)
22,COCCNC(=O)c1ccc2nc(Cc3ccc(OC)c(OC)c3)oc2c1,-80.1% (active)
23,Cc1cccc(CSc2ccc(-c3cccs3)nn2)c1,-110% (active)
24,C/C(=N\NC(=O)c1ccc(C)cc1)C1C(=O)c2ccccc2C1=O,-78.5% (active)
25,COc1ccc(NC(=O)c2sccc2SCC#N)cc1,-77.3% (active)
26,O=C(COc1ccccc1)Nc1ccc(F)cc1,-69.2% (active)

row,Compound,activity score
1,C/C(=C\C(=O)c1ccccc1)Nc1cccc(O)c1,-246% (active)
2,CN1CCN(c2ccc(NC(=O)c3ccccc3)cc2)CC1,-102% (active)
3,O=c1oc2ccccc2cc1-c1cn(-c2ccccc2)c(=S)[nH]1,119%
4,Cc1c(C(=O)NC2CCCCC2)oc2ccccc12,-82.5% (active)
5,COc1ccc(NCCc2ccccn2)cc1,-134% (active)
6,CC(C)c1ccc(C(=O)NCCCc2ccccc2)cc1,-150% (active)
7,CCc1ccc(-c2cc(C(=O)NCc3ccco3)c3ccccc3n2)s1,-123% (active)
8,O=C(/C=C/c1cnc2ccccc2n1)NC1CCCCCC1,-94.3% (active)
9,CCc1noc(C)c1C(=O)Nc1nc2ccc(OC)cc2s1,-85% (active)
10,COc1ccc(C(=O)NCCSc2ccccc2C)cc1,-113% (active)
11,CC(=O)c1ccc(NC(=O)c2sc3nc4n(c(=O)c3c2C)CCCCC4)cc1,-89.5% (active)
12,O=C(NCCCN1CCOCC1)c1cc(-c2ccccc2F)no1,-121% (active)
13,O=C(/C=C/c1ccco1)Nc1cccc(-c2nc3ccccc3[nH]2)c1,-143% (active)
14,O=C(c1ccccc1)c1ccc(OC(=O)N2CCCC2)cc1,-65.8% (active)
15,COc1cc(/C=N/O)ccc1OCc1ccc([N+](=O)[O-])cc1,-86.3% (active)
16,COc1ccc(NC(=O)CCS(=O)(=O)c2cc3c(cc2Cl)NC(=O)CO3)cc1OC,-91.8% (active)
17,FC(F)Oc1ccc(NC(=S)NCc2ccco2)cc1Cl,-62.2% (active)
18,Clc1cccc(Cl)c1Cn1nnc(-c2cccs2)n1,-162% (active)
19,S=C(Nc1ccc(Br)cc1Cl)N1CCC2(CC1)OCCO2,-70.7% (active)
20,CCOc1ccc(Nc2oc(Cc3ccccc3)nc2C#N)cc1,-109% (active)
21,COc1ccccc1NC(=O)c1ccc(C)s1,-227% (active)
22,Cc1ccc2nc(-c3ccc(NC(=O)CN(C)S(=O)(=O)c4ccccc4)cc3)sc2c1,-67.2% (active)
23,O=C(N/N=C/c1ccc([N+](=O)[O-])cc1)c1c[nH]c2ccccc12,-66.7% (active)
24,Fc1ccccc1OCCSc1nc2ccccc2o1,-139% (active)
25,O=[N+]([O-])c1ccc(N/N=C/c2ccccc2)cc1,-210% (active)
26,CCCOc1ccc(-c2nc(N)n[nH]2)cc1,-93.7% (active)

row,Compound,activity score
1,Cc1ccn(-c2cccc(-n3ccc(C)n3)n2)n1,-93% (active)
2,N/C(=N\OC(=O)Cc1ccc([N+](=O)[O-])cc1)c1ccccn1,-161% (active)
3,COC(=O)CCNc1ccc2c(c1)OCCO2,-62.2% (active)
4,COCCn1c(=NC(=O)c2ccccc2[N+](=O)[O-])sc2cc(S(C)(=O)=O)ccc21,-151% (active)
5,CC(=O)Nc1ccc(NC(=O)CN2CCCC(C)C2)c(Cl)c1 (centres undefined),-105% (active)
6,Oc1ccc(-c2csc(Nc3cccnc3)n2)cc1,-116% (active)
7,COc1cccc(/C=C/C(=O)Nc2ccc3c(c2)OCCO3)c1,-94% (active)
8,COc1ccc(Nc2nnc(C)c3ccccc23)cc1,-67.1% (active)
9,O=C(c1cc(COc2c(F)cccc2F)on1)N1CCSCC1,-165% (active)
10,Cc1cccc(NC(=S)NC(=O)c2ccc(Br)o2)c1,-131% (active)
11,Cc1ccc(NC(=S)Nc2ncccc2C)c(C)c1,-199% (active)
12,Cc1cc(Cl)nc(NC(=O)Nc2cccc(Cl)c2)n1,-64.7% (active)
13,O=C1c2ccccc2C(=O)N1CCOc1ccc(F)cc1,-91.2% (active)
14,COc1cc(SC)ccc1C(=O)Nc1nc(C)cs1,96.2%
15,Cc1ccc(OC(=O)c2c(C)nn(-c3ccccc3)c2C)cc1,-131% (active)
16,COc1ccc(NC(=O)c2cc(-c3ccc(C)cc3)on2)cc1,-154% (active)
17,COc1ccc(/C=N/OCc2ccccc2C#N)c(OC)c1,-182% (active)
18,CCN(CC)C(=O)CSc1ncnc2c1cnn2-c1ccccc1,-129% (active)
19,Cc1ccc(-c2csc(NC(=O)c3cccs3)n2)cc1,-239% (active)
20,Cc1cc(C(=O)COC(=O)CNC(=O)c2ccc(F)cc2)c(C)n1Cc1ccco1,-113% (active)
21,CCOc1cc(N2CCOCC2)c(OCC)cc1NC(=O)COc1cccc2cccnc12,88.8%
22,c1cnc(Nc2nc(-c3ccc4ccccc4c3)cs2)nc1,-125% (active)
23,CC(=O)Nc1ccc(NC(=O)COc2ccc(S(=O)(=O)NC(C)c3ccccc3)cc2)cc1 (centres undefined),-147% (active)
24,O=C(Nc1ccc(Cl)c(Cl)c1)N1CC=C(c2ccccc2)CC1,-65.8% (active)
25,Cn1c(COc2ccc(Cl)cc2)nc2ccccc2c1=O,-91.8% (active)
26,Cc1ccc(CN2C(=O)N/C(=C/c3cc(C)n(-c4ccccn4)c3C)C2=O)cc1,-88.6% (active)

row,Compound,activity score
1,Cc1cccc2cc3c(N)c(C(=O)N4CCCc5ccccc54)sc3nc12,85.2%
2,Cc1ccc(Oc2nc(-c3ccccn3)nc3ccccc23)cc1,-92.6% (active)
3,COc1ccc(C(=O)NC(=S)NC2CCCCC2)cc1,-137% (active)
4,Fc1cc(F)c2nc(Nc3nc4c(F)cccc4s3)sc2c1,-218% (active)
5,O=C(c1cccs1)N1CCCC(c2nc(-c3ccc(F)cc3)no2)C1 (centres undefined),-91.6% (active)
6,Oc1ccc(CNc2ccccc2O)cc1,-62.2% (active)
7,Cc1ccc(F)c(NC(=O)CCc2ccccc2)c1,-92.3% (active)
8,COC(=O)c1ccc(CSc2nncn2C)cc1,-112% (active)
9,COc1ccc(C(=O)/C=C/c2ccc(-c3ccccc3)cc2)cc1CSCC(=O)O,-90% (active)
10,Nc1c(C(=O)c2cccs2)sc2nsc(SCCN3CCCCC3)c12,-213% (active)
11,COc1cc(CN2CCC(C(N)=O)CC2)ccc1OCc1ccccc1,-111% (active)
12,Cc1ccc(-n2nc(C)c(/C=N/NC(=O)c3cccs3)c2Cl)cc1,-87.3% (active)
13,COc1ccc2c(c1)CCc1cn3ncc(C#N)c3nc1-2,68.1%
14,COc1ccc(-c2onc3ccc(C(C)=O)cc23)cc1,-120% (active)
15,CN(C)c1ccnc2sc(C(=O)c3ccccc3)c(N)c12,-138% (active)
16,CN(C)S(=O)(=O)c1ccc2oc(SCC(=O)Nc3ccccc3F)nc2c1,-147% (active)
17,CC(Cc1cccs1)NC(=O)NC1CCCCC1 (centres undefined),-95.9% (active)
18,COc1ccccc1Cc1nc(-c2ccc(C)cc2)no1,-97.1% (active)
19,COc1ccc(C2CC(c3cccs3)=Nc3ccccc3S2)cc1OC (centres undefined),-90.7% (active)
20,COc1ccc(-c2c(C#Cc3ccccc3)c3ccccc3n2C)cc1,-87.3% (active)
21,COc1cc(/C=N/n2c(C)n[nH]c2=S)ccc1OCc1ccccc1,-106% (active)
22,CC(C)c1ccc(Nc2ncccc2C#N)cc1,-111% (active)
23,Cc1cc(NC(=O)c2ccccc2C)no1,-104% (active)
24,O=C(OCC(=O)c1cccs1)C1=COCCO1,-103% (active)
25,Brc1ccc(-c2nnc(-c3ccccc3)o2)o1,-63.8% (active)
26,COc1ccc2nc(Nc3nc4ccc(NC(C)=O)cc4s3)sc2c1,-95.5% (active)
